PubChem BioAssay AID2685 (National Center for Advancing Translational Sciences (NCATS), 2010)
The whole screen tested about 320,000 compounds, of which about 2,100 (0.66%) were called active. Another 53% or so got no clear call; they are omitted. Calls follow the shape of the dose curve; as a rule, active = well fitted inhibition curve with a large enough effect in the signal ratio, with a control signal flat (not every such curve was filed as active); inconclusive = small, poorly fitted or top-dose-only effect, or effect the other way, or a change in a side signal; inactive = flat fitted curve, though single readings scatter; the % refers to the signal ratio. For the sample, actives were picked, then their nearest neighbours and some compounds at random.

Assay: qHTS Assay for Lipid Storage Modulators in Drosophila S3 Cells;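 as to cell number change: cells counted by Cell Tracker Red CMTPX staining in the red channel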; as to lipid storage change, negative = inhibition: % is scaled to controls: 0 for no effect and ±100 for the full control effect
Details: BODIPY lipid droplet fluorescence, 18-24 h, cells fed with added oleic acid; cell number change: measured here: cell count max response; series mostly up to 46.1 µM
In short: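 Drosophila S3 cells loaded with oleic acid (400 uM, as added) and compounds at several concentrations; lipid droplets imaged by 488-nm laser-scanning cytometry, 500–530 nm intensity and object ratio to cell channel. Percent activity normalized to 20 uM Triacsin C.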
Potency is read from the fitted curve at half-maximal effect.

| Compound | Potency | cell number change [%] | lipid storage change, negative = inhibition |
| --- | --- | --- | --- |
| CCCCn1c(CNC(=O)C(C)(C)C)nc2ccccc21 | inactive | -1.23 |  |
| O=C(CS(=O)(=O)c1ccccc1)Nc1ncc([N+](=O)[O-])s1 | inactive | -6.25 |  |
| CN(C(=O)c1ccc(=O)[nH]c1)C1(C(=O)NC2CCCCC2)CCCCC1 | inactive | -13.5 |  |
| O=C(CN1C(=O)COc2ccccc21)N1CCOCC1 | inactive |  |  |
| CCCn1c(=O)c2sccc2n2c(CCCC(=O)NCc3ccco3)nnc12 | 29.1 µM (active) | -3.77 |  |
| CN(C(=O)c1cccnc1)c1nnc(-c2cccnc2)s1 | inactive | -7.8 |  |
| O=C(Nc1nc2c(F)cc(F)cc2s1)c1ccc([N+](=O)[O-])o1 | 5.8 µM (active) | -16.4 |  |
| COc1ccc(NC(=O)N2CCCC(CNS(=O)(=O)c3cccs3)C2)c(C)c1 (stereo unspecified) | inactive | -5.03 |  |
| Cc1sc2nc(-c3cccs3)oc(=O)c2c1C | inactive | 5.53 |  |
| COc1cc(NC(=O)c2ccc([N+](=O)[O-])cc2)c(OC)cc1NC(=O)CC(C)C | inactive | 14.3 |  |
| CC(C)OC(=O)/C(C#N)=C\c1cccnc1 | inactive | 5.73 |  |
| Cc1onc(C(=O)N2CCN(C(c3ccccc3)c3ccccc3)CC2)c1[N+](=O)[O-] | inactive | 3.65 |  |
| CC1CN(C(=O)c2cccc(S(=O)(=O)N3CCN(c4ccccc4)CC3)c2)CC(C)O1 (stereo unspecified) | inactive | 2.24 |  |
| CC(C)(C)OC(=O)N[C@@H](CCCCNC(=O)OCc1ccccc1)c1nnc([C@H](CCCCNC(=O)OCc2ccccc2)NC(=O)OC(C)(C)C)o1 | inactive | -3.75 |  |
| CN(C)S(=O)(=O)c1ccc(NC=C(C#N)C#N)cc1 | inactive | -16.2 |  |
| CCOC(=O)c1ccc(N2C(=O)c3n[nH]c(C)c3C2c2ccc(OC)cc2)cc1 (stereo unspecified) | inactive | -20.7 |  |
| O=C(COC(=O)c1cccs1)Nc1ccccc1C(F)(F)F | inactive | -6.32 |  |
| CCOC(=O)C1=C(C)OC(N)=C(C#N)C1c1ccccc1 (stereo unspecified) |  | 2.6 | 8.87% [at 9.22 µM] (inactive) |
| COc1ccccc1CNC(=O)C1CCCN(S(=O)(=O)c2cnc[nH]2)C1 (stereo unspecified) | inactive | 23 |  |
| CCC(=O)NC(=S)Nc1ccc(NC(=O)c2ccc([N+](=O)[O-])cc2Cl)cc1 | inactive | -6.05 |  |
| CCC(C)C(=O)Nc1ccc(OC)cc1OC (stereo unspecified) | 23.1 µM (active) | 17.4 |  |
| COC(=O)C1=C(C)N=C2SC(C#N)=C(N)N2C1c1cccc(OC)c1 (stereo unspecified) | inactive | -6.05 |  |
| CC(CSc1nnnn1-c1ccccc1)Cn1c(N2CCN(C)CC2)nc2c1c(=O)[nH]c(=O)n2C (stereo unspecified) | inactive | -4.1 |  |
| CC(C(=O)Nc1cc(C(F)(F)F)ccc1N1CCOCC1)N1C(=O)C2CC=CCC2C1=O (stereo unspecified) | 1.46 µM (active) | -1.98 |  |
| O=C(Nc1ccon1)c1ccccc1F | 23.1 µM (active) | -7.37 |  |
| O=C(NC1CC1)C1=C[C@H](c2ccc3c(c2)OCO3)C[C@H](OCc2ccc(CO)cc2)O1 | inactive | 3.05 |  |
